IDE exosite inh – insulin-degrading enzyme (human) exo-site inhibition. P14735. purified IDE, FL-6b probe fluorescence polarization; hits give low values. z-score at 20 µM. hit rate 6.3% among 17,000. AID 1259349;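 active means z-score of -3 or lower, meaning strong loss of probe binding signal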;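 further: His-tagged human IDE residues 42-1019 made in E. coli with 30 nM FL-6b probe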
An asterisk follows results filed as active. Many of the other results were omitted from the sample, so hits are more common in it than they were.

What do the screens show for `O=C(C1CC1)N1CC(=O)N2[C@H](CO)[C@H](c3ccc(-c4ccccc4F)cc3)[C@H]2C1`?
IDE exosite inh: -7.9*

Results for O=C(Nc1ccc(F)cc1)N1CC(=O)N2[C@H](CO)[C@H](c3ccc(C#CC4CC4)cc3)[C@@H]2C1 ?
IDE exosite inh: 1.4

How did CCCNC(=O)N1CC(=O)N2[C@H](CO)[C@@H](c3ccc(-c4ccc(C)cc4)cc3)[C@@H]2C1 do in these assays?
IDE exosite inh: -0.42

Results for CS(=O)(=O)N1Cc2cc(C(=O)O)nc(-c3cccc(-c4ccccc4F)c3)c2[C@@H]1CCO ?
IDE exosite inh: 1.9

How did CN1CCCCN2[C@H](C1)[C@H](c1ccc(C#CC3(O)CCCC3)cc1)[C@@H]2CO do in these assays?
IDE exosite inh: 2.8

How did COc1cccc(-c2ccc([C@H]3[C@H](CO)N4CCCCN(C(=O)NC(C)C)C[C@@H]34)cc2)c1 do in these assays?
IDE exosite inh: -12*

What do the screens show for `COc1ccc(C#Cc2ccc([C@@H]3[C@H](CO)N4C(=O)CN(C(=O)C5CCOCC5)C[C@@H]34)cc2)cc1`?
IDE exosite inh: 3.3

How did C[C@H]1CN([C@@H](C)CO)C(=O)c2cccc(NS(C)(=O)=O)c2O[C@@H]1CN(C)Cc1ccc(-c2ccccc2)cc1 do in these assays?
IDE exosite inh: -1.1

What do the screens show for `COc1ccc(-c2ccc([C@@H]3[C@@H](CO)N4C(=O)CN(C(=O)C5CCC5)C[C@@H]34)cc2)cc1`?
IDE exosite inh: 2.3

What do the screens show for `Cc1cccc(-c2ccc([C@@H]3[C@@H](CO)N4C(=O)CN(C(=O)c5cccnc5)C[C@H]34)cc2)c1`?
IDE exosite inh: -4.2*

What do the screens show for `O=C(Cc1ccccn1)N[C@H]1CC[C@H](CCNS(=O)(=O)c2cccc(F)c2)O[C@H]1CO`?
IDE exosite inh: 0.68

How did O=C(C1CCOCC1)N1CC(=O)N2[C@@H](CO)[C@@H](c3ccc(Br)cc3)[C@@H]2C1 do in these assays?
IDE exosite inh: 1.4

Results for C[C@@H]1CN([C@H](C)CO)C(=O)c2ccccc2-c2ccccc2CO[C@@H]1CN(C)C(=O)c1cc(Cl)cc(Cl)c1 ?
IDE exosite inh: 0.2

Results for N#C[C@@H]1[C@H](c2ccc(-c3ccccc3F)cc2)[C@H](CO)N1C(=O)C1CC1 ?
IDE exosite inh: 0.71

Results for C/C=C/c1ccc([C@H]2[C@H]3CN(S(=O)(=O)c4cccs4)CCCCN3[C@H]2CO)cc1 ?
IDE exosite inh: 0.0074

How did C[C@H]1CN([C@@H](C)CO)C(=O)c2ccccc2-c2ccccc2CO[C@H]1CN(C)Cc1ccc2c(c1)OCCN2C do in these assays?
IDE exosite inh: 0.52

What do the screens show for `O=C(c1cccc(F)c1)N1CC2(C1)[C@@H](c1ccccc1)[C@H](CO)N2Cc1ccccn1`?
IDE exosite inh: -0.8

How did C[C@H](NC(=O)C[C@@H]1C[C@H]2c3cc(NS(=O)(=O)c4ccc(F)cc4)ccc3O[C@H]2[C@H](CO)O1)c1ccccc1 do in these assays?
IDE exosite inh: -0.54

Results for O=C(c1cccc(F)c1)N1CCCCN2[C@H](CO)[C@@H](c3ccc(-c4cccnc4)cc3)[C@H]2C1 ?
IDE exosite inh: 2.8

How did O=C(c1ccncc1)N1CC(=O)N2[C@H](C1)[C@@H](c1ccc(-c3cccnc3)cc1)[C@@H]2CO do in these assays?
IDE exosite inh: -3.2*

How did COc1ccccc1-c1ccc([C@H]2[C@@H](CO)N3CCCCN(C(=O)CN4CCOCC4)C[C@@H]23)cc1 do in these assays?
IDE exosite inh: 0.41

What do the screens show for `O=C(c1ccc2c(c1)OCO2)N1CC(=O)N2[C@H](CO)[C@@H](c3ccc(C#Cc4ccccc4)cc3)[C@H]2C1`?
IDE exosite inh: 2.9

How did O=S(=O)(c1ccccc1F)N1CCCCN2[C@H](CO)[C@@H](c3ccc(-c4cccnc4)cc3)[C@@H]2C1 do in these assays?
IDE exosite inh: -7.7*

What do the screens show for `O=C(NC1CCCC1)N1CCCCN2[C@H](CO)[C@@H](c3ccc(-c4cncnc4)cc3)[C@H]2C1`?
IDE exosite inh: 2.2

What do the screens show for `COc1cccc(-c2ccc([C@@H]3[C@H](CO)N4C(=O)CN(C(=O)C5CCC5)C[C@@H]34)cc2)c1`?
IDE exosite inh: -10*

What do the screens show for `CCCC#Cc1ccc([C@@H]2[C@H](CO)N3C(=O)CN(C(=O)c4cccnc4)C[C@@H]23)cc1`?
IDE exosite inh: 0.55

How did COCC(=O)N1CC(=O)N2[C@H](CO)[C@H](c3ccc(C#Cc4cccc(OC)c4)cc3)[C@@H]2C1 do in these assays?
IDE exosite inh: -2.3

Results for COc1ccccc1-c1ccc([C@@H]2[C@@H](CO)N(C(=O)CN(C)C)[C@H]2C#N)cc1 ?
IDE exosite inh: -15*

What do the screens show for `CCCC#Cc1ccc([C@@H]2[C@@H](CO)N3CCCCN(S(C)(=O)=O)C[C@@H]23)cc1`?
IDE exosite inh: 3.7

How did O=C(Nc1ccccc1)N1CCCCN2[C@H](CO)[C@H](c3ccc(C#CC4CC4)cc3)[C@H]2C1 do in these assays?
IDE exosite inh: 0.62

How did C[C@H]1CN([C@@H](C)CO)C(=O)c2c(c3ccccc3n2C)-c2ccccc2CO[C@@H]1CN(C)C(=O)Nc1ccc2c(c1)OCO2 do in these assays?
IDE exosite inh: 0.08

How did CC(=O)NC[C@H]1[C@H](c2ccc(-c3ccccc3)cc2)[C@H](CO)N1C(=O)C1CC1 do in these assays?
IDE exosite inh: 1.8
